Consider 26 compounds from PubChem BioAssay AID720511 (Broad Institute, 2013).

Structures are written as SMILES. Among all 350,000 compounds or so, about 1,300 (0.37%) were called active. What follows is part of a selection rich in actives, with near analogues and random picks from the rest. A number with no mark means an inactive call.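 The calls were made as follows: active = mean added fluorescence quench of at least 8% versus neutral control, with both replicates also reaching 8%; inconclusive = only one of the mean or replicate conditions met; inactive = mean below 8% and not both replicates reaching 8%.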

The assay can be described thus: F508del CFTR correction, initial screen, CFBE line, single point (AID 720511).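 Also: cells transiently co-express mutant CFTR-F508del with the halide-sensitive YFP; corrector assay measuring rescue of mutant channel to the surface after 24 h compound exposure.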 Conditions: CFBE cells, YFP halide quenching, at 7.58 µM, hits give high values, % fluorescence drop versus neutral controls, stimulated with forskolin plus potentiator P3.
`O=C(c1ccccn1)N1CC[C@@H]2[C@H]1c1cc(-c3ccccc3)ccc1N[C@@H]2CO`: the activity (quench increase) was -1.72%.

As to `Cc1ccc(S(=O)(=O)N(C)C[C@H]2OCCCC[C@@H](C)Oc3ccc(NC(=O)NC4CCCCC4)cc3C(=O)N([C@H](C)CO)C[C@@H]2C)cc1`, the activity (quench increase) was 0.861%.

As for `C[C@H](CO)N1C[C@H](C)[C@H](CN(C)C(=O)Nc2ccccc2)Oc2ccc(NC(=O)C3CC3)cc2CC1=O`, the activity (quench increase) was 1.47%.

For `CCS(=O)(=O)N1CC2(CN(C(=O)c3ccc(F)cc3)[C@H](CO)c3c2c2ccc(OC)cc2n3C)C1`, the activity (quench increase) was 2.9%.

As to `C[C@@H]1CN([C@@H](C)CO)C(=O)c2cc(NS(C)(=O)=O)ccc2O[C@@H]1CN(C)C(=O)Nc1ccc(F)cc1`, the activity (quench increase) was -3.43%.

Turning to `COc1cc(OC)cc(C(=O)N[C@H](C(=O)NNC(=O)c2ccc(Br)cc2)C(C)C)c1`, the activity (quench increase) was -1.77%.

`CO[C@@H]1CC[C@@H]2CCOc3c(C#N)cccc3C(=O)N(C)C[C@H](C)C(=O)N(C)C[C@H]1O2`: the activity (quench increase) is 1.86%.

Take `CC(=O)Nc1ccc(S(=O)(=O)N(C)c2nc3ccccc3nc2Cl)cc1`: the activity (quench increase) was 2.1%.

`C[C@@H]1CN([C@@H](C)CO)S(=O)(=O)c2ccc(-c3ccc(F)cc3)cc2O[C@@H]1CN(C)CC1CC1`: the activity (quench increase) was 2.11%.

Consider `O=C(C[C@@H]1C=C[C@H](NC(=O)Nc2ccc3c(c2)OCO3)[C@H](CO)O1)NCc1ccccc1`, for which the activity (quench increase) is 4.6%.

`Cc1ccc(S(=O)(=O)Nc2ccc3c(c2)C(=O)N([C@H](C)CO)C[C@@H](C)[C@H](CN(C)C(=O)Nc2ccc(C(F)(F)F)cc2)OCCCC[C@H](C)O3)cc1`: the activity (quench increase) was -0.228%.

Turning to `C[C@@H]1CCCCO[C@@H](CN(C)C(=O)Cc2ccccc2)[C@H](C)CN([C@@H](C)CO)C(=O)c2cc(NC(=O)Nc3ccc(F)cc3)ccc2O1`, the activity (quench increase) is -1.42%.

Regarding `CCC(=O)c1ccc(OCC(=O)OCC(=O)N2CCc3ccccc3C2)cc1`, the activity (quench increase) is 33.2% (active).

`COc1cccc(-c2cnc3c(NC(C)=O)cc(-c4cccc(NC(C)=O)c4)cn23)c1`: the activity (quench increase) is -0.356%.

As for `C/C=C/c1ccc([C@H]2[C@@H](CNC(C)C)N(c3nc(CC)cs3)[C@H]2CO)cc1`, the activity (quench increase) is 2.62%.

Turning to `C/C=C/c1cnc2c(c1)C(=O)N([C@@H](C)CO)C[C@@H](C)[C@@H](CN(C)S(=O)(=O)c1ccccc1F)O2`, the activity (quench increase) is -0.914%.

As to `C[C@@H]1CCCCO[C@@H](CN(C)Cc2ccncc2)[C@H](C)CN([C@@H](C)CO)C(=O)c2cc(N(C)C)ccc2O1`, the activity (quench increase) is -0.227%.

As for `COC(=O)COc1cccc2c(=O)n(CC(=O)NCc3ccccc3)ccc12`, the activity (quench increase) is 11% (active).

Regarding `COc1ccc(NC(=O)C2Cc3c(-c4ccc(Cl)cc4)ccnc3O2)cc1` (stereo unspecified), the activity (quench increase) was -2.37%.

As to `C[C@H](CO)N1C[C@H](C)[C@@H](CN(C)C(=O)NC2CCCCC2)Oc2c(NC(=O)Nc3ccc(F)cc3)cccc2C1=O`, the activity (quench increase) was 3.54%.

Turning to `COCC#Cc1ccc([C@@H]2[C@@H](CO)N3CCCCN(C(=O)NC4CCCC4)C[C@H]23)cc1`, the activity (quench increase) was -0.841%.

As to `Cc1cc(C)c(/C=C2\C(=O)Nc3ccccc32)[nH]1`, the activity (quench increase) is 10.3% (active).

Take `CNC(=O)c1cccc2nc3ccccc3nc12`: the activity (quench increase) was -0.402%.

Turning to `C[C@@H]1CCCCO[C@H](CN(C)C(=O)CCC(F)(F)F)[C@@H](C)CN([C@@H](C)CO)C(=O)c2cc(NC(=O)c3ccncc3)ccc2O1`, the activity (quench increase) was 2%.

For the compound `COc1cccc(-c2ccc3c(c2)O[C@@H](CN(C)Cc2ccncc2)[C@H](C)CN([C@H](C)CO)S3(=O)=O)c1`, the activity (quench increase) is 3.64%.

Turning to `CC(=O)Nc1ccc(Nc2c3ccccc3nc3ccccc23)cc1`, the activity (quench increase) is 10.8% (active).
